Among all 16,000 compounds or so, about 2,600 (16%) were called active. About 20% were inconclusive and are not listed. Calls come from the whole dose curve; as a rule, active = well fitted curve in the direction sought with a large enough effect; inconclusive = small, poorly fitted or top-dose-only effect, or effect the other way; inactive = no such curve, though single readings can be large or run the other way. Only a sample is shown.
What follows are compounds tested against Cytochrome P450 2D6 (Homo sapiens) (UniProt P10635) (assay: Cytochrome panel assay with activity outcomes). Details: recombinant CYP, pro-luciferin dealkylation, luminescence, p450-cyp2d6; series mostly up to 57.1 µM.
% is set by controls: 0 for no effect and ±100 for the full control effect.

Chain of Cytochrome P450 2D6 (Homo sapiens) (P10635 whole entry, looked up): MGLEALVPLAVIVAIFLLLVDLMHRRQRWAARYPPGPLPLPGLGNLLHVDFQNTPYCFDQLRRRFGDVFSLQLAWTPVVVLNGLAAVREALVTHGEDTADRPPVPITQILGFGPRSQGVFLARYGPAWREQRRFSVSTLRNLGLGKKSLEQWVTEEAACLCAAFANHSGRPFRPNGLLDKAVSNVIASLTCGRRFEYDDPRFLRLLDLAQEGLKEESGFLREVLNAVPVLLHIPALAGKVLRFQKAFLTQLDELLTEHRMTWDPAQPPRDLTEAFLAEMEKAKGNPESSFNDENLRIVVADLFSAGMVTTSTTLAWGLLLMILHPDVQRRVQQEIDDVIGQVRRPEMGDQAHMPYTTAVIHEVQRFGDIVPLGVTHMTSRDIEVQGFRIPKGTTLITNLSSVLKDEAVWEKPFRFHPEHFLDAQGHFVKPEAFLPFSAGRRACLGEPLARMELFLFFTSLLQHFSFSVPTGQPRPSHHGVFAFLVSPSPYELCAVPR

AC50, inactive:
CCc1ccc(OCC(=O)Nc2ccc(-c3nc4ccccc4o3)c(O)c2)cc1, CCn1c(C)cc(/C=C2\NC(=O)N(Cc3ccc(Cl)cc3)C2=O)c1C, CO[C@]1(NC(=O)C2SC(=C(C(N)=O)C(=O)O)S2)C(=O)N2C(C(=O)O)=C(CSc3nnnn3C)CS[C@H]21 (some centres undefined), O=C(COc1ccc2ccccc2c1Br)NNC(=O)Nc1ccccc1, CCOc1ccc(-n2c(SCC(=O)Nc3ccccc3C)n[nH]c2=O)cc1, O=C(NCC1CCCO1)/C(=C\c1ccco1)NC(=O)c1ccccc1 (centres undefined), CCOC(=O)c1cc2c(C)n(-c3ccc(C)cc3)c(C)c2ccc1=O, C/C(=N\NC(=O)Cc1ccc(Cl)cc1)c1ccccn1, Cc1ccc(CN(C(=O)c2cc3ccccc3oc2=O)C2CCS(=O)(=O)C2)cc1 (centres undefined), COC(=O)c1nn(C23CC4CC(CC(C4)C2)C3)c2c1C(=O)N(c1ccc(F)cc1)C2=O, Cc1cccc(C(=O)NNC(=O)C(=O)NC(C)(C)C)c1, Nc1nonc1-n1nncc1-c1ccccc1, COc1cc(CNn2nnnc2N)ccc1OCc1c(Cl)cccc1Cl, CC(=O)Nc1ccc2c(c1)OCCO2, CC1CC(C)CN(CCCNC(=O)C2CCCN(c3nnc(N4CCCC4=O)s3)C2)C1 (centres undefined), CC(C)NC(=O)N1CC2(CCN(C(=O)c3ccncc3)CC2)C1, O=C(O)c1cc(=O)c2c(Cl)cc(Cl)cc2[nH]1, Cc1cc(C)cc(OCC(=O)Nc2ccc3c4c(cccc24)CC3)c1, CCCCOC(=O)CSCC(=O)Nc1cc(C)on1, O=C(c1ccncc1)N1CCC2(CC1)CCN(c1ccccc1)CC2, CC(C(=O)Nc1cccnc1)N1C(=O)C2C3C=CC(C3)C2C1=O (centres undefined), COc1cccc(CNc2ccc(F)c(Cl)c2)c1O, COc1ccc(-n2cccc2C=O)cc1OC, CCN1CCN(S(=O)(=O)c2ccc(Cl)c(C(=O)Nc3nnc(CC(C)C)s3)c2)CC1, O=C(CCN1C(=O)c2ccccc2C1=O)Oc1ccc2ccccc2c1, COc1ccc2oc(=O)c(C(=O)Oc3ccc(NC(C)=O)cc3)cc2c1, CN(C)c1ncc2nc(-c3ccc(F)cc3)c(=O)n(CCc3ccccc3)c2n1, CCCN(CCC)CCCNC(=O)c1cc2cc3ccc(OC)cc3nc2o1, Cc1cccc(NC(=O)CSc2nnnn2C)n1, Cc1c2c(nc3c(C(=O)NC4CCCC4)cnn13)CCCC2, Cc1cccc(NC2(C(F)(F)F)N=C(c3ccccc3)NC2=O)n1 (centres undefined), COc1ccc(-c2nc3cnc(Oc4cccc(Cl)c4)nc3n(C[C@H]3CCCO3)c2=O)cc1, Cc1cc(OCC(F)(F)C(F)(F)C(F)(F)C(F)(F)C(F)(F)C(F)F)nc(N)n1, O=S(=O)(c1ccccc1)N1CCC2(CCCN(c3cccc(-c4ccccc4)c3)C2)CC1, CON/C=C(\C=Nc1ccccc1)c1ncc(C(F)(F)F)cc1Cl, Cc1cc(/C=C2\SC(=S)NC2=O)c(C)n1C, COc1ccc(-n2c(=O)c(CCc3ccccc3)nc3cnc(N4CCN(C)CC4)nc32)cc1, O=c1c(-c2ccccc2)nc2cnc(N3CCOCC3)nc2n1C[C@H]1CCCO1, Cc1cc(-c2cc(-c3ccc(Cl)cc3)nc(N)c2C#N)co1, COc1ccc(/C=C/C(=O)Nc2nc(C)cc(C)n2)cc1OC, COCCNC(=O)C1CC(c2cccc(OC)c2)=NO1 (centres undefined), CCN1CCc2nc(NC(=O)c3ccc4c(c3)OCCO4)sc2C1, O=C(Nc1ccccc1N1CCOCC1)c1cnccn1, COC(=O)c1ccc(C#CC(NP(=O)(c2ccccc2)c2ccccc2)c2ccccc2)cc1 (centres undefined), CSc1nc(C)cc(SC(C(C)=O)C(=O)Nc2ccccc2)n1 (centres undefined), Cc1ccc(C)c(N(CC(=O)NC2CCCC2)C(=O)c2cc3cc4cccc(C)c4nc3s2)c1, COCc1c(C(N)=O)nnn1-c1nonc1N, CN1CCN(c2ncc3nc(-c4cccc(C#N)c4)c(=O)n(C)c3n2)CC1, CCOc1cc(NC(=O)c2ccccc2[N+](=O)[O-])c(OCC)cc1NC(=O)CC(C)C, CC(=O)Nc1ccc(Sc2ncccc2C(=O)Nc2ccc(F)cc2)cn1, Nc1ccn([C@@H]2CC[C@H](CO)O2)c(=O)n1, CN1CCN(c2ncc3nc(-c4cc(F)cc(F)c4)c(=O)n(CCC#N)c3n2)CC1, CCC/C=C(\CCC)C(NC(=O)c1ccc(-c2ccccc2)cc1)c1ccc(C(=O)OC)cc1 (centres undefined), COc1cccc(Cn2c(=O)c(-c3cn(C)c4ccccc34)nc3cnc(OC)nc32)c1, CCOC(=O)C1=C(N)n2c(s/c(=C\c3ccco3)c2=O)=C(C(=O)OCC)C1c1ccco1 (centres undefined), Cn1cc(-c2nc3cncnc3n(C3CC3)c2=O)c2ccccc21, CC(C)n1c(N2CCN(C(=O)Nc3ccccc3)CC2)nc2ccccc21, Clc1ccc(-c2ccnc(Oc3cc(Cl)ccc3Cl)n2)cc1, CCCCN(C)CCCNC(=O)CCn1nc(-c2ccccc2)ccc1=O, CC1(C)Cc2c(sc3c2C(=O)N(c2ccccc2)C2=NCCN23)CS1, COCCn1c(=O)c(CCc2ccccc2)nc2cnc(Oc3cccc(Cl)c3)nc21, COc1cc(NC(=S)Nc2ccc(S(=O)(=O)N3CCOCC3)cc2)cc(OC)c1OC, CC(=O)Nc1nnc(SCc2ccc(F)cc2)s1, O=C(c1ccccc1-c1nc(-c2ccccc2)no1)N1CCOCC1, COc1cccc(-c2ccc3ncnc(Nc4ccccc4)c3c2)c1, O=P(Cc1cc[n+]([O-])cc1)(c1ccccc1)c1ccccc1, Cc1cc(C(F)(F)F)n2nc(-c3cnn(C)c3C(F)(F)F)c(Cl)c2n1, COc1[nH]c2ccc(F)cc2c1C(=O)OCC1CCN(CCNS(C)(=O)=O)CC1, Cc1cc(C=C(C#N)C#N)c(C)n1-c1ccccc1, CCc1sc(N(C(=O)Cc2ccccc2)c2cccc(F)c2)nc1-c1ccc(C)cc1, O=C(c1cnccn1)N1CCC2(CCCN(c3ccccc3)C2)CC1, Cc1cc(C)n(CC(O)COc2ccccc2)n1 (centres undefined), CSc1nc2n(n1)C(c1cc(Br)ccc1F)C(C(=O)N(C)C)=C(C)N2 (centres undefined), Cc1ccc(-n2c(O)c(/C=N/n3cnnc3)c3ccccc3c2=O)cc1, Cn1c(=O)oc2cc(S(=O)(=O)NCCC(=O)N3CC=C(c4ccccc4)CC3)ccc21

AC50, active:
Cn1c(-c2ccc3c(c2)OCO3)cc(=O)c2ccccc21 1.58 µM, CC1(C)Cc2ccccc2C(NNC(=O)c2ccncc2)=N1 7.94 µM, COc1ccc(O[C@H]2C=C[C@@H](c3ccccc3)O[C@H]2COC(=O)CC/C(C)=N/O[C@@H]2O[C@H](COC(C)=O)[C@H](OC(C)=O)[C@H](OC(C)=O)[C@H]2OC(C)=O)cc1 3.16 µM, COc1cccc(-c2ccc3ncnc(NCc4cccnc4)c3c2)c1 10 µM, CN(CCc1ccccn1)Cc1ccc(Cl)cc1Cl 0.355 µM, COc1cccc(-c2nc(NCCc3c[nH]c4ccc(OC)cc34)c3ccccc3n2)c1 20 µM, CNc1cc(-c2ccccc2CN(C)C)ncn1 0.631 µM, CCOc1ccc(NC(=S)N(Cc2ccc(N(C)C)cc2)Cc2ccco2)cc1 8.91 µM, COn1c(SCc2ccc(C)cc2C)nc2ccccc2c1=O 6.31 µM, CN(C)c1ccc(-c2nc(N(C)Cc3ccco3)c3ccccc3n2)cc1 12.6 µM, COc1cccc(-c2cc(NCc3ccccc3OC)ncn2)c1 15.8 µM, CC(C)CN1CCC2(CC1)CCN(C(=O)c1cnccn1)CC2 10 µM, Cc1cccc(OCCCC(=O)Nc2ccc(N3CCCCC3)cc2)c1 0.891 µM, Brc1ccc2ncnc(Nc3cccc4ccccc34)c2c1 14.1 µM, Cc1ccc(C(=O)N2CCN(C3c4cccc5cccc(c45)C3NS(=O)(=O)c3ccccc3)CC2)cc1 (centres undefined) 2.82 µM, CN(Cc1ccco1)c1ccnc(-c2cccnc2)n1 7.94 µM, c1nc(NCCN2CCOCC2)c2cc(-c3ccoc3)ccc2n1 2 µM, OC1CC2CC[C@H](C1)N2CCCN1c2ccccc2Sc2ccc(Cl)cc21 (some centres undefined) 0.0631 µM, CNc1ncnc2ccc(-c3cccc(OC)c3)cc12 15.8 µM, O=C(NCC1COc2ccccc2O1)C1CCN(S(=O)(=O)c2cccc3nsnc23)CC1 (centres undefined) 3.55 µM, COC(=O)[C@@]1(Cc2ccc(F)cc2)[C@H]2c3cc(C(=O)N4CCCC4)n(CCc4ccc(O)c(O)c4)c3C[C@H]2CN1C(=O)c1ccccc1 12.6 µM

activity, negative = inhibition, inactive:
CCOC(=O)N/N=C1/C[C@@H](O)[C@@H](O)[C@@H]2[C@@H]3C(=O)N(C(C)(C)C)C(=O)[C@H]3CC[C@@H]12 -10.6% [at 11.4 µM], Cc1[nH]c2c(C)ccc(C)c2c1CC(=O)O -12.2% [at 11.4 µM], C[C@@]1(CCOCc2ccccc2)NC(=O)NC1=O -5.74% [at 11.4 µM], NCCSC[C@H](N)C(=O)O -2.62% [at 11.4 µM], C=C(C)COc1ccc2c(c1)CCC1C2CC[C@]2(C)C(=O)/C(=N/O)CC12 (some centres undefined) 14.1% [at 11.4 µM], COC(=O)[C@@H]1[C@@H]2C[C@H]3c4[nH]c5cc(OC)ccc5c4CCN3C[C@@H]2C[C@H](OC(=O)c2cc(OC)c(OC)c(OC)c2)[C@H]1OC -9.04% [at 25.6 µM], Nc1nc(N)c(N=Nc2ccc(C(=O)O)c(O)c2)c(N)n1 -8.46% [at 11.4 µM], NC(=O)C[C@H](N)C(N)=O -0.87% [at 11.4 µM]
